The list is not random: actives were taken first. Their share in the collection is about 2.9%.
PLC-beta3 inh: inhibitors of human phospholipase C beta3 | Q01970 | Purified PLC-beta3, fluorogenic substrate, fluorescence | inhibition, % at 12.2 µM | 370,000 compounds, 0.18% hits; in the data active means inhibition above about 11%;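 further: 0% = median of compound wells on plate and 100% = full blocker control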
ADAM10 inh: inhibits human ADAM10; 370,000 compounds, 0.62% hits; O14672; inhibition, % at 7 µM; AID 720582; recombinant ADAM10, EDANS/DABCYL FRET peptide cleavage, 3 h;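 active means inhibition above a per-campaign cutoff equal to the mean of compounds falling between control-based bounds plus 3 SD, cut at about 20% in these data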;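 further: 0% = DMSO wells while the 100% control is not disclosed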
Target sequence (O14672 214-748 limits assumed): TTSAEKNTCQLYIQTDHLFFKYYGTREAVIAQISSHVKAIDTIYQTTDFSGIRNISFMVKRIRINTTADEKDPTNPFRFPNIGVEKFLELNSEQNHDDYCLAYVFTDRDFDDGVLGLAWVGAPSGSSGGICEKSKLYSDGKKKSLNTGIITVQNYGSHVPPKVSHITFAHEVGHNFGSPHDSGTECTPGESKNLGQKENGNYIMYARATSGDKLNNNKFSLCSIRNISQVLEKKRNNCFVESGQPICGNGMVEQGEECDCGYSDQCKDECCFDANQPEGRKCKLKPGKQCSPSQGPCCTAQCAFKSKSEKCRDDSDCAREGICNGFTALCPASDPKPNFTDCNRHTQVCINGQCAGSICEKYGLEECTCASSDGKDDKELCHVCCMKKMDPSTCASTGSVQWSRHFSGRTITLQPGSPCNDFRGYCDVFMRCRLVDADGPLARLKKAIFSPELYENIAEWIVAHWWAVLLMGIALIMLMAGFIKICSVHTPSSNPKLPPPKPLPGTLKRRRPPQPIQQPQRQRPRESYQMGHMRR
PLC-gamma1 inh: inhibitors of human phospholipase C gamma1; AID 720700; purified PLC-gamma1, fluorogenic substrate, fluorescence; P19174; inhibition, % at 12.2 µM; 370,000 compounds, 0.84% hits; in the data active means inhibition above about 9.5%
ADAM17 inh: inhibitors of human ADAM17. inhibition, % at 6.95 µM. P78536. recombinant ADAM17, EDANS/DABCYL FRET peptide cleavage. AID 720648. 370,000 compounds, 0.83% hits;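 active means inhibition above the mean of compounds lying between control limits plus 3 SD, set per campaign, cut at about 8.5% in these data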;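 further: 0% = DMSO-only wells as the low control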
KLK7 zymogen act: activates the human kallikrein-7 zymogen | P49862 | purified proKLK7, EDANS-DABCYL substrate fluorescence; 100% is mature enzyme control, 0% vehicle | activation, % at 7 µM | 370,000 compounds, 0.9% hits;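 active means activation above the mean of all tested compounds plus 3 SD, computed per campaign excluding outliers beyond control limits, cut at about 13% in these data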
ADAM10 confirm: confirmation of inhibitors of human ADAM10; shares compounds with ADAM10 inh; inhibition, % at 6.95 µM; 2,100 compounds, 1% hits; ADAM10 QFRET peptide cleavage, EDANS fluorescence; AID 743208;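 active means inhibition above about 20% chosen separately for each screening run, limit read from the data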;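 further: 0% = DMSO wells and 100% = marimastat wells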
ADAM17 ctr: ADAM17 inhibition, counter-screen for ADAM10 exosite hits; inhibition, % at 6.95 µM; ADAM17 QFRET peptide cleavage, EDANS fluorescence; shares compounds with ADAM10 inh; 2,100 compounds, 0.5% hits;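 active means mean triplicate inhibition above the solvent-only control wells' mean plus 3 SD, cut at about 12% in these data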;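 further: 0% = DMSO wells and 100% = marimastat wells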
Active calls of the source: *; · = no result shown.

SMILES	PLC-beta3 inh	ADAM10 inh	PLC-gamma1 inh	ADAM17 inh	KLK7 zymogen act	ADAM10 confirm	ADAM17 ctr
COC(=O)[C@]12C[C@H](CC(=O)N3CCN(C(=O)c4ccco4)CC3)C(=O)N(CCC3=CCCCC3)C1=C[C@H](C1CCCC1)O[C@@H]2C	0	6	2	1	0	·	·
CCOc1ccc(-c2[nH]ncc2Oc2ccccc2OCC)c(O)c1	2	26*	1	7	0	8	2
CCNC(=O)NC(=O)C(C)OC(=O)c1ccc(-n2nc(SC)sc2=S)cc1 (stereo not drawn)	4	22*	4	3	0	1	0
COc1ccc([C@@H]2[C@@H]3C(=O)N(C(C)(C)C)C(=O)[C@@H]3[C@]3(Cc4ccc(Cl)cc4)C(=O)N(c4ccc(OC)cc4)C(=O)N23)cc1	2	21*	0	7	0	5	1
CN(C(=O)c1ccc(NC(=O)Cc2ccc(NC(=O)C3CCCN(C(=O)CCc4ccccc4)C3)cc2)cc1)C1CCCC1 (stereo not drawn)	-2	6	1	1	0	·	·
Cc1n[nH]c(C)c1S(=O)(=O)NCCc1c[nH]c2ccccc12	-2	-12	0	1	0	·	·
O=C(CCn1c(=O)oc2ccccc21)N1CCN(C(c2ccccc2)c2ccccc2)CC1	5	27*	9	4	1	3	2
O=C(NCC1CCCO1)c1ccc(-c2cccc(C(F)(F)F)c2)o1 (stereo not drawn)	-8	-17	2	-2	0	·	·
Fc1ccc(CN2CCN(C(c3ccccc3)c3ccccc3)CC2)cc1	-5	3	2	-3	0	·	·
COc1ccc(CCn2c(-c3ccc(C(C)(C)C)cc3)n[nH]c2=S)cc1OC	-2	24*	5	2	0	0	0
COc1cc(/C=N/n2c(-c3cc(-c4ccccc4)n[nH]3)n[nH]c2=S)ccc1OCc1ccccc1	-5	-17	0	0	3	·	·
O=S(=O)(Nc1ccc(N=Nc2ccccc2)cc1)c1ccccc1	6	20*	7	8	0	7	1
CCCC(=O)N1CCC[C@]2(CC[C@@H](CCC#N)O2)C1	1	-6	-3	-3	0	·	·
CCCNS(=O)(=O)c1ccc(CCC(=O)Nc2cc(Cl)ccc2Oc2ccccc2)cc1	-2	21*	1	7	0	5	3
COC(=O)N1C[C@H](OC(=S)Nc2ccc(OC)cc2OC)[C@H]2C[C@@H]1c1ccccc1O2	1	0	2	2	1	·	·
CCCCc1c(C)c2ccc(OCC(C)=O)cc2oc1=O	-114	-354	-78	-162	4	·	·
CCOC(=O)c1cccc(NC(=O)CN(C)S(=O)(=O)c2cc3ccccc3s2)c1	1	12	0	4	0	·	·
Cc1ccc(Cl)cc1N1CCN(C(=O)c2ccc(CS(=O)Cc3ccc(Cl)cc3)o2)CC1 (stereo not drawn)	-17	23*	-4	3	0	3	2
COC(=O)[C@]12C[C@H](CC(=O)NCc3ccccc3)C(=O)N(Cc3cccc4ccccc34)C1=C[C@H](C(C)C)O[C@@H]2C1CC1	-1	23*	-1	8	0	10	3
O=[N+]([O-])c1ccc(CNc2ccc(Cl)cc2)s1	-4	3	2	4	0	·	·
O=C(Oc1cccc2c(O)cccc12)c1ccccc1	-4	23*	0	7	0	6	2
CN(c1ccc(OCC(=O)OCC(=O)Nc2ccc(F)cc2)cc1)S(=O)(=O)c1ccc(Cl)cc1	-5	20*	0	1	0	6	2
CC1Cc2ccccc2N1C(=O)c1ccc(N2CCCC2)c([N+](=O)[O-])c1 (stereo not drawn)	4	24*	5	5	0	1	0

Screening data deposited in PubChem by The Scripps Research Institute Molecular Screening Center.
